Bioassay records deposited in PubChem by National Center for Advancing Translational Sciences (NCATS).
This is a sample that favours compounds with a hit; in the whole collection about 2.3% have one here.
JMJD2E inh: qHTS Assay for Inhibitors of Human Jumonji Domain Containing 2E (JMJD2E). Lysine-specific demethylase 4E (Homo sapiens), B2RXH2. JMJD2E catalytic domain, FDH-coupled NADH fluorescence (FDH is formaldehyde dehydrogenase). Potency, µM (doses to about 57.1 µM), without a hit: at the highest dose activity change, negative = inhibition, actives largely listed as inhibitors. 1.6% of 230,000 active; active = well fitted inhibition curve with a large enough effect, not every such curve was filed as active; inconclusive = small, poorly fitted or top-dose-only effect, or another doubt; inactive = no such curve, though single readings can be large or run the other way;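 note: potency is the fitted concentration of half-maximal effect; 0% = wells with enzyme and -100% = buffer wells without enzyme; nearly all actives have a fitted effect of over 50% in size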
FBPA coupling cs: qHTS Assay for Inhibitors of Fructose-1,6-bisphosphate Aldolase from Giardia Lamblia: Coupling assay counterscreen. coupling enzyme system counterscreen, AmpLite Red fluorescence. activity change, negative = inhibition, % at 58.2 µM, hits read low. 0.67% of 290,000 active. AID 2472, 2010; in the data active = activity change below about -30%; note: % is set by controls: 0 for no effect and ±100 for the full control effect
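Counterscreen lacking aldolase: glyceraldehyde-3-phosphate coupling-enzyme reagent preincubated 10 min at RT with compound (at 57.5 uM final), then substrate/coupling system with AmpLite Red added; fluorescence read at 525/598 nm after 20 min RT.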
HTT cytoprotect: qHTS Multiplex Assay to Identify Dual Action Probes in a Cell Model of Huntington: Cytoprotection (ATP). 0.14% of 230,000 active. Potency, µM (doses to about 56.4 µM), for inactives: cytoprotection (ATP increase), hits mostly activators. PC12 HTT-Q103 induced, cytoprotection, ATP luminescence, 40 h; note: potency is the fitted concentration of half-maximal effect; % of control where 0% means no effect; nearly all actives have a fitted effect of over 45% in size
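Readout: ATPlite luminescence (ATP level). Model: stable PC12, inducible Htt exon1 Q103-GFP. Inducer: tebufenozide, 100 nM final. Compounds: dose series. No G418 in medium.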
VDR inhibitor: Inhibitors of the vitamin D receptor (VDR): qHTS | Potency, µM, without a hit: max response, negative = inhibition, actives largely listed as inhibitors | 0.93% of 400,000 active | VDR-SRC2-3 peptide fluorescence polarization, 2 h | Vitamin D3 receptor (Homo sapiens), P11473; note: potency is the fitted concentration of half-maximal effect; % is set by controls: 0 for no effect and ±100 for the full control effect
Target sequence (P11473 whole entry, looked up): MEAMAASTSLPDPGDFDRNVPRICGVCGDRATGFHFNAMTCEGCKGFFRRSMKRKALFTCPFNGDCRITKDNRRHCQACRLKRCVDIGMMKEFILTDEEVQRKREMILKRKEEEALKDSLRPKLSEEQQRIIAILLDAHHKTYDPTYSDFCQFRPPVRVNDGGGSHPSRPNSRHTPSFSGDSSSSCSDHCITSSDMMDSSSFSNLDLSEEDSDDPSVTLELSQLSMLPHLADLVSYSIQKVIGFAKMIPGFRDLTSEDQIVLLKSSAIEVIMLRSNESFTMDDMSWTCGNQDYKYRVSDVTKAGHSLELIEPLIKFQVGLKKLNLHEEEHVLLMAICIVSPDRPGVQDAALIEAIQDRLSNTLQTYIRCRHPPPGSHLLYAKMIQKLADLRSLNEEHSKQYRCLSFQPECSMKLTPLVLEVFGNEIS
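Measured by FP: displacement of SRC2-3 coactivator peptide from VDR by library compounds, following a two-hour ambient incubation.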
GoLoco inh red: qHTS Assay for Inhibitors of RGS12 GoLoco Motif Activity (Red Fluorophore). Gai1:RGS12 GoLoco peptide FP, rhodamine, 10 min. Potency, µM (top dose mostly 61.6 µM), for inactives: top-dose activity, negative = inhibition, hits mostly inhibitors. 0.44% of 230,000 active; active = well fitted inhibition curve with a large enough effect, not every such curve was filed as active; inactive = no such curve, though single readings can be large or run the other way; note: potency is the fitted concentration of half-maximal effect; % is set by controls: 0 for no effect and ±100 for the full control effect; nearly all actives have a fitted effect of over 30% in size
Target sequence (P63096 whole entry, looked up): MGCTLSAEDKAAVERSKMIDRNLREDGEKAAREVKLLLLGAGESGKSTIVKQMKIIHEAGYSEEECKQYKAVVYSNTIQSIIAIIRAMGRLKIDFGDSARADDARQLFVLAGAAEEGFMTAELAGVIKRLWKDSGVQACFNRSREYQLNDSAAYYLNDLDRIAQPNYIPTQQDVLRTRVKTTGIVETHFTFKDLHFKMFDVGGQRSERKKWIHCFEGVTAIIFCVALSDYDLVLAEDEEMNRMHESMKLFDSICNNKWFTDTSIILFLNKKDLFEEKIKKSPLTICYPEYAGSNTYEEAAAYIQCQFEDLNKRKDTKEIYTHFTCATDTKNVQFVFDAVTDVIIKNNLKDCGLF
HTT aggregate: qHTS Multiplex Assay to Identify Dual Action Probes in a Cell Model of Huntington: Aggregate Formation (GFP). PC12 HttQ103-GFP aggregates, Acumen cytometry, 40 h. Potency, µM (top dose mostly 46.1 µM), for the others: top-dose activity change, negative = inhibition, most hits filed as inhibitors. 1.1% of 220,000 active; note: potency is the fitted concentration of half-maximal effect; % is set by controls: 0 for no effect and ±100 for the full control effect; nearly all actives have a fitted effect of over 60% in size
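Read-out: GFP aggregate count by laser scanning cytometer (488 nm excitation, 500-530 nm emission, 1–25 µm objects >6 SD above background). Cells: PC12, inducible HTTex1-Q103-GFP, 100 nM tebufenozide; compounds titrated.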
* marks the source's active call; other numbers are inactive results; ? = inconclusive; / = no result shown; ! = not confirmed by another sample; [ ] = another dose, or the depositor's remark. Unless noted, calls come from the whole dose curve; as a rule, active = well fitted curve in the direction sought with a large enough effect; inconclusive = small, poorly fitted or top-dose-only effect, or another doubt; inactive = no such curve, though single readings can be large; an effect the other way counts as inactive or inconclusive.

SMILES | JMJD2E inh | FBPA coupling cs | HTT cytoprotect | VDR inhibitor | GoLoco inh red | HTT aggregate
Cc1cc(NCCCCCCCNc2cc(C)nc3cc([N+](=O)[O-])ccc23)c2ccc([N+](=O)[O-])cc2n1 | / | / | / | 86.5% | / | /
CCCCCOc1ccc(C(=O)CCC(=O)NNC(=O)c2ccncc2)cc1 | / | / | / | -2.1% | / | /
Cc1ccc(C(=O)NN2C(=O)/C(=C/c3cn(C)c4ccccc34)SC2=S)cc1 | -8.0% | -15.3 | / | 6.7% | 22.4µM* | 7.9%
CCOc1cc(Cl)c(S(=O)(=O)NCCCN2CCOCC2)cc1Cl | / | -1.9 | / | 9.3% | / | /
CCN(CC)CCOC(=O)C(Cc1cccc2ccccc12)CC1CCCO1 (centres undefined) | 22.4µM* | 0.7 | -49.4% | 10.2% | 1.8% | /
Cc1cccc(NC2=C(NC(=O)c3ccccc3)C(=O)c3ccccc3C2=O)c1 | -17.0% | -41.0* | -9.2%[10 µM] | ? | 16.0% | -32.2%
CC(C(=O)Nc1ccc(F)cc1Cl)N1CCN(S(=O)(=O)c2cccs2)CC1 (centres undefined) | / | / | / | -10.8% | / | /
COc1ccc2cc(CCOC3CCCCO3)ncc2c1 (centres undefined) | / | / | / | 0.7% | / | /
CC(=O)Nc1ccc(CN2CCc3c([nH]c4ccccc34)C2c2ccccn2)cc1 (centres undefined) | 25.1µM* | -9.3 | -7.8%[10 µM] | 0.4% | -22.5% | ?
CC(C)(C)NC(=O)C(c1cccnc1)N(C(=O)c1ccc(Cl)nc1)C1CCCC1 (centres undefined) | 0.1% | -50.9* | -13.4%[10 µM] | -1.0% | -3.0% | 6.8%[9.22 µM]
O=C(O)C1OC(Oc2c(-c3ccc(O)c(O)c3)oc3cc(O)cc(O)c3c2=O)C(O)C(O)C1O (centres undefined) | 4.47µM* | -0.1 | / | -3.1% | -6.0% | -7.7%
Cc1cc(C)cc(N=Cc2ccc([N+](=O)[O-])s2)c1 | ? | -21.5 | / | -15.3% | 2.4% | -6.5%
CC1CCN(C(=O)CSc2nc(-c3ccc(C(C)C)cc3)no2)CC1 | / | / | / | 4.8% | / | /
CC1CCC(NC(=O)c2ccc3c(c2)N(Cc2cccc(Cl)c2)C(=O)c2ccccc2S3=O)CC1 (centres undefined) | / | / | / | 8.0% | / | /
Cc1cccc(C(=O)Nc2nnc(SCC(=O)Nc3ccc4c(c3)oc3ccccc34)s2)c1 | -11.9% | -1.6 | / | -4.4% | 7.94µM* | -12.1%
Oc1ccc(/C=N/NC(=S)NCCN2CCOCC2)c(O)c1 | 35.5µM* | -1.4 | -16.1% | -13.8% | -6.9% | 10.2%
COc1ccc(O)c(/C=N/NC(=S)Nc2cccnc2)c1 | ? | 0.2 | -147.8% | -11.7% | 12.0% | 12.6µM*
CC(C)(C)c1ccc(Cn2nnc3c(=O)[nH]c(C4CCN(C(=O)c5ccco5)CC4)nc32)cc1 | / | 0.0 | / | -17.8% | / | /
Cc1cc(C(=O)N/N=C/c2cc(Br)cc(Br)c2OC(=O)c2cccc(F)c2)n[nH]1 | 10.9% | -0.1 | 13.7%[10 µM] | 4.3% | 3.5% | -4.2%[9.22 µM]
CCSc1ccccc1C(=O)n1nnc2ccccc21 | -0.6% | -3.5 | 5.1%[0.074 µM] | 50.1µM* | 2.5% | ?
Nc1ncc(Br)cc1N=Cc1ccccc1 | -3.2% | -47.8* | 10.0%[10 µM] | -4.0% | -7.7% | ?
Cc1cccc(C(=O)Nc2cccc(NC(=O)c3ccccc3)c2)c1 | / | -4.1 | / | 4.4% | / | /
Nc1cc(-c2ccncc2)c[nH]c1=O | 1.12µM* | -73.1* | -27.1% | 20µM* | -9.9% | ?
Cc1cc(C(=O)N/N=C/c2cc(Br)ccc2OC(=O)c2ccc(Br)cc2)n[nH]1 | -10.1% | 0.6 | 28.9%[10 µM] | / | 27.8% | 10µM*
N#CCOC(=O)C1CSC2(c3ccc(Br)cc3)CCC(=O)N12 (centres undefined) | 1.4% | 2.4 | 6.2%[10 µM] | -24.2% | 9.1% | 11.5%
SMILES | JMJD2E inh | FBPA coupling cs | HTT cytoprotect | VDR inhibitor | GoLoco inh red | HTT aggregate
N#CCN1C(=O)NC2(CCCc3sccc32)C1=O (centres undefined) | / | 0.0 | / | 28.2% | / | /
Cc1ccc(NC(=O)c2ccc(NCCCN3CCOCC3)c([N+](=O)[O-])c2)cc1Cl | 3.8% | 2.8 | 26.5%[10 µM] | -1.3% | 12.1% | 25.1µM*
CCNc1cc(O)ccc1C | / | / | 1.5% | 79.4µM* | -24.4% | /
CCCCCCNC(=O)N[C@@H](C(=O)NCCC[C@H]1CN2C(=NC[C@@H]2Cc2ccccc2)N1CCc1cccc(OC)c1)C(C)C | ? | 2.7 | -13.0%[10 µM] | ? | 14.1µM* | 14.4%[9.22 µM]
COc1cccc(-n2c(SCc3cc(=O)oc4cc(O)c(O)cc34)nc3ccccc3c2=O)c1 | 12.6µM* | 6.9 | 12.9%[10 µM] | -6.8% | 2.1% | 26.7%
COc1cc(OC)c(C(=O)CCC(=O)O)cc1OC | 0.1% | 1.8 | 0.5%[10 µM] | -8.1% | 2.4% | 0.4%
CCC(C)c1ccc(NC(=O)Nc2cnccn2)cc1 (centres undefined) | / | 1.7 | / | 26.4% | / | /
O=C1CCNc2c(Cl)cc(Cl)cc21 | -3.5% | -5.3 | 8.3%[10 µM] | 8.8% | 7.6% | -0.3%[9.22 µM]
O=S1(=O)CCO[C@H]2Cc3ccccc3[C@H]2N1Cc1ccc(F)cc1 | / | 4.7 | / | 4.3% | / | /
Cc1cc(C(C)(C)C)cc(S(=O)(=O)NCCc2ccncc2)c1C | / | 3.7 | / | -2.9% | / | /
O=C(CSC1CC(=O)N(CCc2ccccc2)C1=O)Nc1cccc(Cl)c1 (centres undefined) | -3.8% | -0.1 | 13.7%[10 µM] | 79.4µM* | 18.3% | -15.2%
CC(C)COc1cccc(C(=O)Nc2ccc(S(=O)(=O)N3CCOCC3)cc2)c1 | 4.4% | -1.9 | -50.5% | -8.4% | -8.0% | ?
Cn1cc(/C=C2\SC(=S)N(NC(=O)c3ccccc3Cl)C2=O)c2ccccc21 | -1.9% | -12.4 | 4.2%[10 µM] | -7.2% | -82.0% | ?
CC(C)CCc1noc(CN(CC2CCC2)CC2CCCO2)n1 (centres undefined) | -2.3% | 3.4 | 10.9%[10 µM] | 0.0% | 0.9% | 26.0%[9.22 µM]
NC(=O)C1CCN(C2=C(NS(=O)(=O)c3ccc(Br)cc3)C(=O)c3ccccc3C2=O)CC1 | / | -32.1* | / | ? | / | /
CC(=O)Nc1ccc(S(=O)(=O)/N=C2\C(=O)c3ccccc3C([O-])=C2n2cc[n+](-c3ccccn3)c2)cc1 | -9.0% | -38.9* | -4.8%[10 µM] | -26.2% | 1.3% | 5.7%[9.22 µM]
CC(C)ON([C@@H](C(=O)NO)C(C)C)S(=O)(=O)c1ccc(-c2ccccc2)cc1 | / | / | / | -15.0% | / | /
Cn1cnc([N+](=O)[O-])c1Oc1ccccc1 | -4.9% | 5.2 | / | -0.3% | 9.9% | ?
COc1cccc(-c2nnc3sc(C4CCCCC4)nn23)c1 | -1.6% | 18.2 | ? | -16.3% | 12.7% | 2µM*
Cc1ccc(C)c(OCC(=O)Nc2ccccc2N2CCCC2)c1 | / | -2.2 | / | -0.8% | / | /
Cc1ccc(S(=O)(=O)N(C)CC(=O)Nc2cc(C)ccn2)cc1 | / | / | / | -4.8% | / | /
CC(Nc1cccc2ccccc12)C(=O)N/N=C/c1ccc([N+](=O)[O-])cc1 (centres undefined) | 8.2% | -46.1* | -20.8%[10 µM] | -1.0% | -0.3% | ?
COc1cc(C(=O)Oc2ccccc2/C=N/NC(=O)c2ccc(Cl)cc2)cc(OC)c1OC | 5.9% | -0.1 | -88.2%[10 µM] | -7.7% | -9.5% | 2.82µM*
